Results: PubChem BioAssay

What follows are compounds tested against E3 ubiquitin-protein ligase XIAP (Homo sapiens) (UniProt P98170) (assay: XIAP binders, primary screen, biophysical, small-molecule microarray, fluorescence 635 nm (AID 1181;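 also: score merges 667 nm emission and signal to noise over triplicate slides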)). Conditions: small-molecule microarray binding, higher = more signal.
E3 ubiquitin-protein ligase XIAP (Homo sapiens), sequence (P98170 whole entry, looked up): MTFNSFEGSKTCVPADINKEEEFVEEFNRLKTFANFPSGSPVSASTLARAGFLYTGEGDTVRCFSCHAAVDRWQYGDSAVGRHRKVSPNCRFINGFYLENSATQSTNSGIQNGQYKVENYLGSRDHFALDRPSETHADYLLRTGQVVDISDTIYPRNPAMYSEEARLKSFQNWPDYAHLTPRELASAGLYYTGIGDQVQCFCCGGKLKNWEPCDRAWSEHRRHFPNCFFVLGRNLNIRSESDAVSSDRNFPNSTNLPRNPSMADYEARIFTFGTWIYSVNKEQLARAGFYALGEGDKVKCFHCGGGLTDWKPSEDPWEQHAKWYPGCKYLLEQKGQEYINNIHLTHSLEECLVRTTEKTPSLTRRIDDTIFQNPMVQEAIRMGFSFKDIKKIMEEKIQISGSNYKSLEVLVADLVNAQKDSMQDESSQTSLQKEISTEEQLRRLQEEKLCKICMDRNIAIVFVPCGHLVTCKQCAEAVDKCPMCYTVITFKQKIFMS

Compound	composite z-score
COCC(=C=CC[C@@H](O)c1cccc(OCCO)c1)C[C@@H](O)c1ccccn1	0.0471
C[C@@]1([C@@H](NC(=O)c2ccc(-c3ccccc3)cc2)c2ccc(Cl)cc2)C[C@H]1C1CCCCC1	0.119
CCc1cccc(NC(=O)O[C@H]2[C@H](OC(=O)Nc3ccccc3-c3ccccc3)[C@@H](OC(=O)Nc3ccccc3-c3ccccc3)[C@@H](OC)O[C@@H]2CO)c1	0.19
C=C[C@H](CO[Si](CC)(CC)CC)N(Cc1ccc(OC(C)=O)c(OC)c1)S(=O)(=O)c1ccc(Br)cc1	0.0487
C[C@H]1NC(=O)[C@@]23C(=O)N[C@@H](Cc4ccccc4)C2[C@H](C)[C@@]2(C)O[C@H]2C3/C=C/C/C=C\CNC(=O)[C@@H]2CCCN2C1=O (stereo partly drawn)	0.0049
CCS[C@H]1[C@@H](C(=O)O)[C@H](c2ccc(C)cc2)N(S(=O)(=O)c2ccc(C)cc2)[C@@H]1CC	-0.167
COCCOC(=O)N1C(=O)[C@@]2(c3ccccc31)[C@H](C(=O)N1CCc3cc(OC)c(OC)cc3C1)[C@H]1C(=O)O[C@H](c3ccccc3)[C@H](c3ccccc3)N1[C@@H]2c1ccc(OCCO)cc1	-0.0405
[N-]=[N+]=Nc1ccccc1[C@H]1OC(c2ccc(OCCCO)cc2)=N[C@@]1(CCS(=O)(=O)c1ccccc1)C(=O)NCC(O)CO (stereo partly drawn)	0.0727
[N-]=[N+]=NCc1ccccc1[C@@H]1OC(c2ccc(OCCCO)cc2)=N[C@]1(Cc1ccccc1)C(N)=O	0.319
C=C(CCCC)C(=O)CC[C@@H](OC(=O)c1ccccc1-c1ccccc1C(=O)O)c1ccc(OCCO)cc1	-0.182
O=C(CS)NCCCCCCNC(=O)[C@@H]1C[C@@H]2C(=O)N[C@@H](Cc3ccccc3)C(=O)N2[C@@H]1c1cccc(OCCO)c1	0.0264
CC(C)C(O)C1C=CC2C(=O)N(c3ccccc3)C(=O)C2N1Nc1ccc([N+](=O)[O-])cc1 (stereo not drawn)	0.302
CC(C)N1C(=O)[C@@]2(Cc3ccccc31)c1ccccc1C(=O)N(Cc1ccccc1Cl)[C@H]2c1ccc(CO)cc1	0.257
C=CCC(OC(C)=O)[C@@H]1[C@@H](N(Cc2cc3ccccc3o2)C(=O)c2cccc3ccccc23)c2cc(OCCCO)ccc2N1C(=O)c1ccc(-c2ccccc2)cc1 (stereo partly drawn)	-0.256
C=CCC(OC(C)=O)[C@@H]1[C@@H](N(Cc2ccc(-c3ccccc3)cc2)C(=O)Cc2ccc(OC)cc2)c2cc(OCCCO)ccc2N1C(=O)Cc1ccc2ccccc2c1 (stereo partly drawn)	0.098
Cc1ccc(S[C@]2(C(=O)O)CC(=O)N(C(C)C)[C@@H]2c2ccc(CO)cc2I)cc1	-0.122
O=C1O[C@@H](c2ccccc2)[C@@H](c2ccccc2)N2[C@@H](c3ccccc3OCCO)[C@]3(C(=O)Nc4ccc(C#CC5=CCCCC5)cc43)[C@@H](C(=O)N3CCCCCCC3)[C@H]12	1.56
O=C1OCCC/C=C\[C@H]2OC34C=CCN(Cc5ccccc5)C(=O)[C@H]3N(CCCO)C(=O)[C@@H]4C12 (stereo partly drawn)	-0.0876
COC(=O)[C@@]1(Cc2ccc(OC)cc2)[C@H]2c3cc(C(=O)N(C)C)n(Cc4ccc(S(C)(=O)=O)cc4)c3C[C@H]2CN1C(=O)c1ccccc1	-0.0139
CC(C)C[C@@H]1NC(=O)[C@H](C(C)C)NC(=O)[C@@]23C(=O)N[C@@H](Cc4ccccc4)C2[C@H](C)[C@@]2(C)O[C@H]2C3/C=C/CC/C=C/CNC1=O (stereo partly drawn)	-0.243
COCCOC(=O)N1C(=O)[C@@]2(c3ccccc31)[C@H](c1ccc(O)cc1)N1[C@H](c3ccccc3)[C@H](c3ccccc3)OC(=O)[C@H]1[C@@H]2C(=O)Nc1nc2ccccc2s1	-0.02
CC(C)OC(=O)C=C1C[C@@H](c2ccccn2)O[C@@H](c2ccccn2)O1	0.462
COC(=O)[C@@]1(Cc2ccc(F)cc2)[C@H]2c3cc(C(=O)N(C)C)n(Cc4ccc(Cl)c(C(F)(F)F)c4)c3C[C@H]2CN1C(=O)c1ccccc1	0.929
CC(C)(C)OC(=O)CC[C@]1(C(=O)N2CCOCC2)N=C(c2ccc(OCCCO)cc2)O[C@H]1c1ccccc1N=[N+]=[N-]	0.115
C=C(C(=O)CC[C@@H](OC(=O)c1cccnc1)c1ccccc1OCCO)C(C)C	-0.0872
NCCCCCCNC(=O)[C@@H]1C[C@@H]2C(=O)NCC(=O)N2[C@@H]1c1ccc(O)cc1	0.0761
CCCCCCc1nc(-c2cc(C)c(OC)c(C)c2)cc2c1[Si](C(C)C)(C(C)C)OC2	0.0537
C=CCOC(=O)[C@@H]1[C@H]2C(=O)O[C@H](c3ccccc3)[C@H](c3ccccc3)N2[C@H](c2ccc(OCCOC(=O)[C@H]3C[C@H]4C(=O)N5CCC[C@H]5C(=O)N4[C@H]3c3ccc(O)cc3)cc2)[C@@]12C(=O)Nc1ccc(I)cc12	-0.02
